Screen size: about 31,000 sequences; about 1,400 (4.5%) were called active.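 Rule for the calls: active = median seed-adjusted z-score above 1 or below -1; inactive = the rest.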 Only a selection was taken, and actives are over-represented in it overall.
Test: Novel Modifiers of Survival Motor Neuron (SMN) Protein: Gene Identification via Genome-wide siRNA Screen;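 note: luminescence tracks full-length SMN protein made from the SMN2 reporter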
Details: HEK293T SMN2-luciferase reporter, siRNA knockdown, 72 h; actives lie on both sides
Text: Spinal muscular atrophy (SMA) is the most common neuromuscular autosomal recessive disorder and one of the leading genetic causes of infant death. SMA results from mutations inducing loss of function or deletion in the survival of motor neuron-1 gene (SMN1), leading to deficiency of the survival motor neuron (SMN) protein. Although a second nearly identical gene, SMN2, is retained in humans, its expression primarily produces an aberrantly spliced isoform that is largely unstable and quickly degraded. We performed a genome-wide RNAi screen using a cell-based reporter assay to identify genes and pathways that modulate SMN protein stability. The screen identified over 200 genes that led to the greatest increase or decrease in luciferase expression.
Using HEK293T cells stably expressing a luciferase reporter that combines the promoter and splicing based cassettes in tandem with the major portion of the native SMN2 cDNA with luciferase, we performed a genome-wide RNAi screen to identify modulators of SMN protein levels. Luciferase is expressed when full-length SMN protein is generated with luminescence signal proportional to SMN protein levels. Our luciferase-based reporter assay was used to screen Ambion Silencer Select Human Druggable Genome siRNA library (10418 genes, 3 unique siRNAs per gene) using lipid-based reverse transfection.
Briefly, 1 pmol of each siRNA was spotted to a well of a 384-well plate (Corning, Corning, NY) and 20 microL of serum-free DMEM containing […] of Lipofectamine RNAiMax (Life Technologies, Carlsbad, CA) was then added to each well. Transfected cells were maintained at 37 degrees C in 5% CO2 for 72 hours, 20 microL of ONE-Glo Reagent (Promega) was added to wells for luciferase quantification. Raw luminescence reads were normalized to Ambion(R) Silencer(R) Negative Control #2 siRNA, then log10 transformed. A robust statistical measure of median absolute deviation (MAD) to standardize siRNA activities from each screen. Common Seed Analysis was used to help prioritize clean hits as opposed to those appearing to arise from seed based off-target effects. Candidate modulators were defined as the genes having a MAD score greater than 1.0 or less than -1.0.

Sequence	median seed-adjusted z-score
CCCUCUACCUCGUCCGAAUTT against SIRPA	-0.153 (inactive)
GUUCAGCACUCAUUAGACATT against ZNF17	0.579 (inactive)
GAUGAUAUCCUACUAGGCATT against CD302	0.0818 (inactive)
GCGAUGAUGUGGAACCUUATT against TBC1D9	-0.0473 (inactive)
CAUUCGUCGUAACUUUACATT against MIPEP	-0.169 (inactive)
GGUUAUCCUUUGCCCAGCATT against ACTL7A	1.1 (active)
AGCUUCUACCGUGUCCUUATT against UCK2	-1.51 (active)
CGCAGAAGAUGUACCAGUUTT against CDH22	-0.57 (inactive)
GGCUGUACUUCGUCAUGGATT against PRKCA	-0.249 (inactive)
CAUCAGCACUAGCACCUCATT against ZNF213	1.37 (active)
GGGUACAACUCUUUGAAGATT against MNAT1	-0.335 (inactive)
CUGUUGCACUUCACAUUUUTT against TRIP13	1 (active)
CUCUGAACAUCAACCCGGATT against DMRTB1	-0.393 (inactive)
CAUGAAUCCUUUACAGCAATT against RALB	-0.534 (inactive)
CCUUACCUGGAGUACCCAATT against PMPCA	-0.985 (inactive)
CGGGAGUGGUUUUCAGAGATT against APOC1	0 (inactive)
GCACCGAACCCGUCUAUCATT against POU3F4	-0.314 (inactive)
CAUCAUCAGUUUUUCGAUUTT against AHCTF1	-0.501 (inactive)
GCUCAGAUAAAGUACAGAATT against GGCX	-0.362 (inactive)
CAAAUUGCCUCGUCAAAGATT against DNTT	0.316 (inactive)
CAAAACUAGUAAUCCUUAUTT against CDK8	-1.47 (active)
AAUCAAAAGGGAGAACUCATT against HS3ST2	0.133 (inactive)
CGGUUAGAUUUGGACAGUATT against ARHGAP9	0 (inactive)
GCAGCUUCAAGAUCAAUGATT against ANTXR1	-0.0849 (inactive)

Sequence	median seed-adjusted z-score
CAGCCCGUUUUGAAGGGUATT against CRIP3	1.7 (active)
AGACGGUGACUUACAAAAATT against ARF6	-0.805 (inactive)
GCACCCACGUCAUCCCUAATT against GRIN1	-0.137 (inactive)
ACUACUUCCUGAACCGGGATT against CD2BP2	-0.455 (inactive)
GGAGGAGCCUAAGAUGUCATT against ZNF442	1.06 (active)
GCAGUACACUACCAACAGATT against ALAS1	-1.15 (active)
GGGUGUCUGCGAUUAUCUUTT against WDFY1	0.979 (inactive)
GCUCAAGAGCUUGCACAGATT against SLC25A42	-1.02 (active)
CGUGCGGACAAUAAGCAAATT against MYO1C	0.566 (inactive)
CAGAACCUGUUGUAGAAAATT against GSPT2	0.846 (inactive)
CCAUCGUACCUGUUACCAATT against KRIT1	-0.447 (inactive)
CAUGUCACCUGCAAAAUUATT against THEM2	0.449 (inactive)
AACUUGUAUUCUUAGGUUUTT against SAR1A	0.0213 (inactive)
GUACCUCGUAAAUCACGAATT against NFAT5	0.106 (inactive)
GGAUAUGCCUUAGAUUACATT against PRTFDC1	0.493 (inactive)
CGUGCACAGAUAUUACGCATT against FIGNL1	-0.408 (inactive)
GGUAUUACUUUGCAAUCGATT against CACNA2D1	-0.541 (inactive)
CCCACUAUGCAAAAUGUAATT against PCMT1	0.139 (inactive)
GUACUGGAGUGAUGAGUUUTT against PARP12	-0.287 (inactive)
CAAACUCUACAUCACCUUUTT against GPR32	-1.2 (active)
GCUCGAUCCCUGCAGAUUATT against LCOR	-0.0435 (inactive)
GAAAGCAACUGACACUCUUTT against ATP2C2	-0.302 (inactive)
CAACCUUUCUUGUUAGUAATT against DHRS7	0.255 (inactive)
CUACAGUCGGGAACAUGAATT against CLK3	-1.11 (active)

Sequence	median seed-adjusted z-score
GCAGAAAACUCACCCGAGATT against PCDHB7	0.365 (inactive)
UGCCCGUCAUUGUCUCCAATT against KCNA7	0.394 (inactive)
CCAGUGGAGUGGUAUCUAUTT against RBBP5	0.169 (inactive)
GAGCUAUGGUUACACGGUUTT against GABRQ	-0.54 (inactive)
GCAUGACUAUGUCAAGAAATT against MCM3	0.339 (inactive)
AGGGAGCAAAUGAACCUGATT against VIP	1.52 (active)
GAGGAACAGGAAUAACAUUTT against GCG	-1.18 (active)
AGGGAACAAGUUUACCAAATT against GTF2IRD1	-0.282 (inactive)
GAACUAUAUUCUUCUGUGATT against CDH1	-0.24 (inactive)
GCUCUUCGAGAGAACCUGUTT against TUBG1	0.618 (inactive)
GGGAUCUAGUGAAUAAACUTT against EIF2B4	0 (inactive)
CAGCGUAUUUGAGAAUUUATT against ATRX	-0.158 (inactive)
GCUUUGAGGAAAAUCCGAATT against SLC26A3	-0.506 (inactive)
GAGUAUUCUGAGUACAUGATT against ZFP42	-0.537 (inactive)
GGAUAAUGAGUCGGAAGUATT against CNTN4	-0.407 (inactive)
GCCUCAGUCUUUGCAGUCUTT against CDCP2	0.0708 (inactive)
CCUCAACUCUAAAUACUCATT against ZNF716	0 (inactive)
GAAAGAUCCCUAUGGAAAATT against CAMK2G	-0.107 (inactive)
GAGGCGCACUUCAAGCAUATT against CENTA1	-0.555 (inactive)
GCAAAGCUCUAAAGCCCAATT against TXNDC12	-0.154 (inactive)
GGCUUUGUCAGUUCCCAGATT against SPRR2B	0.388 (inactive)
GGUUGUUUUGGAAACCGAATT against NAT12	-0.0807 (inactive)
